# According to PubChem BioAssay AID652042 (Broad Institute, 2013):
# Out of some 1,100 compounds screened, about 350 (32%) were called active. How the calls were made is not given here. These entries were drawn from the full list. Potency and affinity values are given separately.
# Assay: CEM21 lymphoblast cell cytotoxicity, dose response, cytotoxicity control for viral fusion inhibitor project, CellTiter-Glo luminescence, cherry-picked (AID 652042)
# Conditions: CEM21 cells viability, CellTiter-Glo ATP luminescence, 24 h; series mostly up to 35 µM; activity change, negative = cytotoxicity: at the top concentration
row,SMILES,"activity change, negative = cytotoxicity"
1,c1ccc(CNc2ncnc3ccccc23)cc1,-9.36% (inactive)
2,CCN(C[C@H]1N[C@@](C)(C(=O)OC)[C@H]2C(=O)N(Cc3ccccc3)C(=O)[C@@H]12)S(=O)(=O)c1ccc(C(C)(C)C)cc1,-18.3% (inactive)
3,CC1(Cc2ccc(Cl)cc2)C(=O)Nc2ccc(-c3cccnc3)cc21 (stereo unspecified),-18.7% (inactive)
4,O=C(CNc1ccc(F)cc1)c1ccccc1,-10.5% (inactive)
5,COc1cccc(Cl)c1NC(=O)N1CCc2c([nH]c3ccccc23)C1C(F)(F)F (stereo unspecified),-26.7% (inactive)
6,O=C(CCCCn1c(=O)[nH]c2ccccc2c1=O)N1CCN(c2cccc(C(F)(F)F)c2)CC1,-23% (inactive)
7,COc1ccc(N2CCN(C(=O)C3CCC(Cn4c(=S)[nH]c5ccccc5c4=O)CC3)CC2)cc1 (stereo unspecified),-1.8% (inactive)
8,CC(C)CCSc1nc(N)c(C#N)cc1C#N,-12.2% (inactive)
9,COC(=O)C1(C(=O)OC)C[C@H](c2ccc(OC)cc2)N(Cc2ccccc2OC)[C@@H]1c1cccs1,inactive
10,COc1ccc(CNc2ncnc3ccccc23)cc1,-6.27% (inactive)
11,CC(C)(C)c1ccc(C(=O)Nc2ccc(CC(=O)O)cc2)o1,6.68% [at 16 µM] (inactive)
12,Cc1nn(C)c(C)c1CN(C)S(=O)(=O)c1ccc2ccccc2c1,-10.7% (inactive)
13,CS(=O)(=O)N(Cc1ccc(Cl)cc1)c1ccc(C(=O)NCCC2=CCCCC2)cc1,-5.94% (inactive)
14,Cc1ccc2c(c1)c1c3n2CCN(CC(N)=O)C3CCC1 (stereo unspecified),-3.1% (inactive)
15,CO[C@H]1CN(C)C(=O)c2cc(NS(=O)(=O)c3ccc(Cl)cc3)ccc2OC[C@@H](C)N(C)C[C@@H]1C,3.29% (inactive)
16,Cc1cc2ncn(S(=O)(=O)N3CCCCC3)c2cc1C,-4.91% (inactive)
17,CC(=O)Nc1sc2c(c1C(c1ccc(F)cc1)N1CCOCC1)CCCC2 (stereo unspecified),-20.5% (inactive)
18,CC(C)(C)c1ccc(C(=O)N2CCCCCC2=O)cc1,0.857% (inactive)
19,CN(C[C@@H](CC1CCCCC1)N(C[C@H](Cc1ccccc1)N(CCc1ccccc1)N=O)N=O)N=O,-12.5% (inactive)
20,CC[C@]1(C(=O)OC)[C@H]2C(=O)N(Cc3ccccc3)C(=O)[C@H]2[C@H]2CN=C(SCC3CC3)N21,-6.36% (inactive)
21,CO[C@@H]1CN(C)C(=O)c2ccc(NC(C)=O)cc2OC[C@@H](C)N(Cc2cncnc2)C[C@@H]1C,1.19% (inactive)
22,COc1ccc(-c2cn3c(C)c(C(=O)Nc4cccc(NC(C)=O)c4)sc3n2)cc1,1.6% [at 16 µM] (inactive)
23,O=C(N/N=C/c1ccc(-n2ccnc2)cc1)c1cccs1,-9.81% (inactive)

row,SMILES,"activity change, negative = cytotoxicity"
1,Cc1ccc(-n2nnnc2-c2cnn(-c3ccc(F)cc3)c2C(F)(F)F)cc1,-12.1% (inactive)
2,CCc1ccc([C@H]2[C@@H]3C(=O)C[C@@H]4C(=O)N(C5CCCCC5)C(=O)[C@@H]4[C@@H]3CN2S(=O)(=O)c2ccc(C)cc2)cc1,-1.79% (inactive)
3,COc1ccc(OC2C(=O)N(Cc3ccc4c(c3)OCO4)C2c2cccs2)cc1 (stereo unspecified),-12% (inactive)
4,COC(=O)[C@H](Cc1ccccc1)NC(=O)Cn1cnc(C(=O)Nc2ccc(C)c(C)c2)n1,2.54% (inactive)
5,O=S(=O)(c1ccccc1Cl)N1CCCC1c1nc(-c2ccc(Cl)cc2)no1 (stereo unspecified),-8.34% (inactive)
6,CCNC(=O)C[C@@H]1CC[C@@H]2[C@H](COC[C@@H](O)CN2C(=O)c2ccccn2)O1,2.57% (inactive)
7,COc1ccc(CCNc2oc(-c3cccc4ccccc34)nc2P(=O)(OC)OC)cc1OC,-3.52% [at 16 µM] (inactive)
8,COC(=O)C1(C(=O)OC)C[C@H](c2ccccc2)N(Cc2ccccc2OC)[C@@H]1c1ccccc1,-15.9% (inactive)
9,COc1ccc(S(=O)(=O)Nc2ccc3c(c2)CC(=O)N([C@H](C)CO)C[C@H](C)[C@H](CN(C)S(=O)(=O)c2cccs2)O3)cc1,-4.69% (inactive)
10,CC(C)CNS(=O)(=O)c1ccc(CCC(=O)N2CCN(Cc3ccc4c(c3)OCO4)CC2)cc1,-1.06% (inactive)
11,CN1C(=O)C2(c3ccccc31)N(C)CC(c1ccccc1)C21SC(=S)N(Cc2ccco2)C1=O (stereo unspecified),-11.9% (inactive)
12,C[C@@]12C(=O)N(Cc3ccco3)CC(=O)N1[C@H]1c3ccccc3OC[C@@H]1[C@@H]2c1ccccc1,-10.9% (inactive)
13,O=C(NCCCN1CCc2ccccc2C1)Nc1ccc(Cl)cc1,-12.5% (inactive)
14,CCCCn1c(N)c(N(CC(C)C)C(=O)c2ccc(S(=O)(=O)N(CC)c3ccccc3)cc2)c(=O)[nH]c1=O,-1.92% (inactive)
15,NC(=O)c1sc2nccc(Nc3ccccc3)c2c1N,-3.31% (inactive)
16,CCc1nc2ccc(C(=O)NCCN3CCNC3=O)cn2c1N(CC)Cc1cccc(Br)c1,-7.03% (inactive)
17,Cc1ccccc1OCC(=O)Nc1cccc(C(=O)O)c1,-10.9% (inactive)
18,O=C(Nc1ccc(F)cc1)C1CCCN1S(=O)(=O)c1ccc(Br)cc1 (stereo unspecified),-8.12% (inactive)
19,CC(=O)c1c(C)[nH]c(C(=O)OCC(=O)Nc2c(C)cccc2C)c1C,-2.58% (inactive)
20,Cc1cc(Cl)ccc1OCC(=O)NNC(=O)C1CSC2(C)CCC(=O)N12 (stereo unspecified),2.33% (inactive)
21,O=C(Cc1ccc(S(=O)(=O)N2CCOCC2)s1)N1CCN(S(=O)(=O)c2ccc(Cl)cc2)CC1,-5.29% (inactive)
22,Cc1ccc(-c2nnc(N3CCN(C(=O)COc4ccccc4)CC3)c3ccccc23)cc1,-11.2% (inactive)
23,CC(NC(=O)c1cc(S(=O)(=O)N(C)C)ccc1N1CCCC1)C1CC2CCC1C2 (stereo unspecified),2.17% (inactive)
